Reference: the supplement of paper PMC8728848
About 410 targets per protein were measured; listed, in parts, are those with the strongest signals and a random draw of the rest.

Experiments:
Assay in all cases: glycan array binding signal (z-score within array); higher = stronger binding
Conditions in all cases: glycan notation: IUPAC condensed, linker removed
[1] = target: Fuc(a1-2)Gal(b1-4)GlcNAc(b1-3)Gal(b1-4)GlcNAc(b1-2)Man(a1-3)[Fuc(a1-2)Gal(b1-4)GlcNAc(b1-3)Gal(b1-4)GlcNAc(b1-2)Man(a1-6)]Man(b1-4)GlcNAc(b1-4)GlcNAc
Outline: (§1)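 Negative Z-scores can be read as non-binding. The Z-score is calculated within each array and then averaged across arrays of one protein sequence at different concentrations or buffers and across linkers. Arrays, 3228 in all, were curated from the Consortium for Functional Glycomics database and kept only where the protein sequence was available.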

[2] = target: Fuc(a1-2)[Gal(a1-3)]Gal(b1-4)GlcNAc
Outline: as §1

[3] = target: Fuc(a1-2)[Gal(a1-3)]Gal(b1-4)GlcNAc(b1-2)Man
Outline: as §1

[4] = target: Fuc(a1-2)[Gal(a1-3)]Gal(b1-4)GlcNAc(b1-6)GalNAc
Outline: as §1

[5] = target: Fuc(a1-2)[Gal(a1-3)]Gal(b1-4)[Fuc(a1-3)]GlcNAc(b1-3)GalNAc
Outline: as §1

[6] = target: Fuc(a1-2)[GalNAc(a1-3)]Gal(b1-4)GlcNAc(b1-2)Man(a1-3)[Fuc(a1-2)[GalNAc(a1-3)]Gal(b1-4)GlcNAc(b1-2)Man(a1-6)]Man(b1-4)GlcNAc(b1-4)[Fuc(a1-6)]GlcNAc
Outline: as §1

[7] = target: Fuc(a1-3)[Gal(b1-4)]GlcNAc(b1-3)Gal(b1-4)[Fuc(a1-3)]GlcNAc(b1-3)Gal(b1-4)[Fuc(a1-3)]GlcNAc
Outline: as §1

[8] = target: Fuc(a1-3)[Gal(b1-4)]GlcNAc6S
Outline: as §1

[9] = target: Fuc(a1-3)[Gal3S(b1-4)]GlcNAc6S
Outline: as §1

[10] = target: Fuc(a1-4)GlcNAc
Outline: as §1

[11] = target: Gal(a1-3)Gal
Outline: as §1

[12] = target: Gal(b1-3)GalNAc
Outline: as §1

[13] = target: Gal(b1-3)GlcNAc(b1-2)Man(a1-3)[Gal(b1-3)GlcNAc(b1-2)Man(a1-6)]Man(b1-4)GlcNAc(b1-4)GlcNAc
Outline: as §1

[14] = target: Gal(b1-3)GlcNAc(b1-3)Gal(b1-4)GlcNAc(b1-3)Gal(b1-4)GlcNAc(b1-2)[Gal(b1-3)GlcNAc(b1-3)Gal(b1-4)GlcNAc(b1-3)Gal(b1-4)GlcNAc(b1-6)]Man(a1-6)[Gal(b1-3)GlcNAc(b1-3)Gal(b1-4)GlcNAc(b1-3)Gal(b1-4)GlcNAc(b1-2)Man(a1-3)]Man(b1-4)GlcNAc(b1-4)[Fuc(a1-6)]GlcNAc
Outline: as §1

[15] = target: Gal(b1-3)[Fuc(a1-4)]GlcNAc(b1-2)Man
Outline: as §1

[16] = target: Gal(b1-3)[Fuc(a1-4)]GlcNAc(b1-3)Gal(b1-3)[Fuc(a1-4)]GlcNAc
Outline: as §1

[17] = target: Gal(b1-4)Gal
Outline: as §1

[18] = target: Gal(b1-4)GlcNAc(b1-2)[Gal(b1-4)GlcNAc(b1-6)]Man(a1-6)[GlcNAc(b1-4)][Gal(b1-4)GlcNAc(b1-2)[Gal(b1-4)GlcNAc(b1-4)]Man(a1-3)]Man(b1-4)GlcNAc(b1-4)[Fuc(a1-6)]GlcNAc
Outline: as §1

[19] = target: Gal(b1-4)GlcNAc(b1-3)Gal(b1-4)GlcNAc(b1-2)[Gal(b1-4)GlcNAc(b1-3)Gal(b1-4)GlcNAc(b1-6)]Man(a1-6)[Gal(b1-4)GlcNAc(b1-3)Gal(b1-4)GlcNAc(b1-2)Man(a1-3)]Man(b1-4)GlcNAc(b1-4)GlcNAc
Outline: as §1

[20] = target: Gal(b1-4)GlcNAc(b1-3)Gal(b1-4)GlcNAc(b1-3)GalNAc
Outline: as §1

[21] = target: Gal(b1-4)GlcNAc(b1-3)Gal(b1-4)GlcNAc(b1-3)[Gal(b1-4)GlcNAc(b1-3)Gal(b1-4)GlcNAc(b1-6)]GalNAc
Outline: as §1

[22] = target: Gal(b1-4)GlcNAc(b1-3)Gal(b1-4)[Fuc(a1-3)]GlcNAc(b1-3)Gal(b1-4)[Fuc(a1-3)]GlcNAc
Outline: as §1

[23] = target: Gal(b1-4)GlcNAc(b1-3)[Gal(b1-4)GlcNAc(b1-6)]Gal(b1-4)GlcNAc
Outline: as §1

[24] = target: Gal(b1-4)GlcNAc(b1-3)[GlcNAc(b1-6)]Gal(b1-4)GlcNAc
Outline: as §1

[25] = target: Gal3S(b1-4)Glc6S
Outline: as §1

[26] = target: GalNAc(b1-4)GlcNAc(b1-2)Man
Outline: as §1

[27] = target: GalNAc(b1-4)GlcNAc6S
Outline: as §1

[28] = target: GlcA(b1-3)GlcNAc
Outline: as §1

[29] = target: GlcNAc(a1-3)Gal(b1-4)GlcNAc
Outline: as §1

[30] = target: GlcNAc(b1-2)[GlcNAc(b1-6)]Man(a1-6)[GlcNAc(b1-4)][GlcNAc(b1-2)Man(a1-3)]Man(b1-4)GlcNAc(b1-4)GlcNAc
Outline: as §1

[31] = target: GlcNAc(b1-3)Man
Outline: as §1

[32] = target: Kdn(a2-3)Gal(b1-3)GlcNAc
Outline: as §1

[33] = target: Man(a1-2)Man(a1-2)Man(a1-3)Man
Outline: as §1

[34] = target: Man(a1-2)Man(a1-6)[Man(a1-3)]Man(a1-6)[Man(a1-2)Man(a1-2)Man(a1-3)]Man
Outline: as §1

[35] = target: Man(a1-3)[Man(a1-6)]Man
Outline: as §1

[36] = target: Man(a1-3)[Man(a1-6)]Man(b1-4)GlcNAc(b1-4)GlcNAc
Outline: as §1

[37] = target: Man(b1-4)GlcNAc
Outline: as §1

[38] = target: Neu5Ac(a2-3)Gal(b1-3)GalNAc6S
Outline: as §1

[39] = target: Neu5Ac(a2-3)Gal(b1-3)GlcNAc
Outline: as §1

[40] = target: Neu5Ac(a2-3)Gal(b1-4)Glc
Outline: as §1

[41] = target: Neu5Ac(a2-3)Gal(b1-4)GlcNAc(b1-2)Man
Outline: as §1

[42] = target: Neu5Ac(a2-3)Gal(b1-4)GlcNAc(b1-3)Gal(b1-4)GlcNAc(b1-3)[Neu5Ac(a2-3)Gal(b1-4)GlcNAc(b1-3)Gal(b1-4)GlcNAc(b1-6)]GalNAc
Outline: as §1

[43] = target: Neu5Ac(a2-3)Gal(b1-4)GlcNAc(b1-6)[Gal(b1-3)]GalNAc
Outline: as §1

[44] = target: Neu5Ac(a2-3)Gal(b1-4)[Fuc(a1-3)]GlcNAc(b1-2)Man
Outline: as §1

[45] = target: Neu5Ac(a2-3)Gal(b1-4)[Fuc(a1-3)]GlcNAc(b1-6)[Neu5Ac(a2-3)Gal(b1-3)]GalNAc
Outline: as §1

[46] = target: Neu5Ac(a2-3)GalNAc(b1-4)GlcNAc
Outline: as §1

[47] = target: Neu5Ac(a2-3)[Neu5Ac(a2-6)]GalNAc
Outline: as §1

[48] = target: Neu5Ac(a2-6)GlcNAc(b1-4)GlcNAc
Outline: as §1

[49] = target: Neu5Ac(a2-8)Neu5Ac
Outline: as §1

[50] = target: Neu5Ac9Ac(a2-3)Gal(b1-4)GlcNAc
Outline: as §1

[51] = target: Neu5Gc(a2-8)Neu5Gc(a2-3)Gal(b1-4)GlcNAc
Outline: as §1

B1: Mermaid3 (Stilbonema majum) (protein)
chain: MGSSHHHHHHSSGLVPRGSHMAASGWLRSPQGTVVKLYRRSLSWSKADEFCKDVDGRLVVDRTADMHLFLIKNVLKEKKSRVWVGLRRTASHSRTWIWSDGTRQNEGDLDANLWLRDEPNDAAGEEECALFMYSPWEKAWGLNDYLCRGGCRNYQFICEKWIR
With B1 the “glycan array binding signal (z-score)” value [1] was 0.368, the “glycan array binding signal (z-score)” value [2] was -0.174 and the “glycan array binding signal (z-score)” value [3] was -0.175. For the same binder, the “glycan array binding signal (z-score)” value [4] was -0.383, the “glycan array binding signal (z-score)” value [5] was -0.592 and the “glycan array binding signal (z-score)” value [6] was 0.166. For the same binder, the “glycan array binding signal (z-score)” value [7] was -0.463, the “glycan array binding signal (z-score)” value [8] was 3.67 and the “glycan array binding signal (z-score)” value [9] was -0.521. The “glycan array binding signal (z-score)” value [10] was 1.39, the “glycan array binding signal (z-score)” value [11] was -0.579 and the “glycan array binding signal (z-score)” value [12] was 0.892. The “glycan array binding signal (z-score)” value [13] was -0.627, the “glycan array binding signal (z-score)” value [14] was 5.6 and the “glycan array binding signal (z-score)” value [15] was 0.676. The “glycan array binding signal (z-score)” value [16] was -0.634, the “glycan array binding signal (z-score)” value [17] was 6.72 and the “glycan array binding signal (z-score)” value [18] was -0.562. The “glycan array binding signal (z-score)” value [19] was 3.51, the “glycan array binding signal (z-score)” value [20] was -0.185 and the “glycan array binding signal (z-score)” value [21] was -0.118. For the same binder, the “glycan array binding signal (z-score)” value [22] was -0.554, the “glycan array binding signal (z-score)” value [23] was -0.074 and the “glycan array binding signal (z-score)” value [24] was 4.93. For the same binder, the “glycan array binding signal (z-score)” value [25] was -0.077, the “glycan array binding signal (z-score)” value [26] was -0.708 and the “glycan array binding signal (z-score)” value [27] was 3.6. For the same binder, the “glycan array binding signal (z-score)” value [28] was 1.68, the “glycan array binding signal (z-score)” value [29] was 1.05 and the “glycan array binding signal (z-score)” value [30] was -0.397. The “glycan array binding signal (z-score)” value [31] was 5.11, the “glycan array binding signal (z-score)” value [32] was -0.708 and the “glycan array binding signal (z-score)” value [33] was -0.704. The “glycan array binding signal (z-score)” value [34] was -0.681, the “glycan array binding signal (z-score)” value [35] was 0.678 and the “glycan array binding signal (z-score)” value [36] was -0.62. The “glycan array binding signal (z-score)” value [37] was 4.76, the “glycan array binding signal (z-score)” value [38] was -0.112 and the “glycan array binding signal (z-score)” value [39] was -0.277. For the same binder, the “glycan array binding signal (z-score)” value [40] was 0.506, the “glycan array binding signal (z-score)” value [41] was 4.26 and the “glycan array binding signal (z-score)” value [42] was -0.289. For the same binder, the “glycan array binding signal (z-score)” value [43] was 4.77, the “glycan array binding signal (z-score)” value [44] was -0.553 and the “glycan array binding signal (z-score)” value [45] was -0.153. For the same binder, the “glycan array binding signal (z-score)” value [46] was 0.426, the “glycan array binding signal (z-score)” value [47] was 4.44 and the “glycan array binding signal (z-score)” value [48] was -0.709. The “glycan array binding signal (z-score)” value [49] was -0.57, the “glycan array binding signal (z-score)” value [50] was -0.2 and the “glycan array binding signal (z-score)” value [51] was -0.787.
